Data taken from the supplement of paper PMC11001985.

Compound: C#CCNC(=O)CCSSCCC(=O)NCCc1ccc(C=O)c(C=O)c1
Test: lysine labeling ratio R10:1 (500 µM / 50 µM probe), SILAC-ABPP in living cells; higher = lower intrinsic lysine reactivity toward the probe, active = 2 or less
Details: HeLa; probe concentrations 500 vs 50 µM
Protocol: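 Living HeLa cells (SILAC light/heavy) in PBS at room temperature were labeled with 50 µM versus 500 µM of the lysine-reactive, reductant-cleavable probe OPA-S-S-alkyne (SILAC labeling time not stated). Probe-modified peptides were CuAAC-biotinylated, captured on neutravidin and eluted with DTT/IAA, then quantified by LC-MS/MS. R = median peptide ratio per lysine (500/50 µM), combined over 3 forward and 3 reverse SILAC replicates. Ratios are capped at 20; R < 2 = hyper-reactive.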

Chain of UniProt Q15149 (Q15149 whole entry): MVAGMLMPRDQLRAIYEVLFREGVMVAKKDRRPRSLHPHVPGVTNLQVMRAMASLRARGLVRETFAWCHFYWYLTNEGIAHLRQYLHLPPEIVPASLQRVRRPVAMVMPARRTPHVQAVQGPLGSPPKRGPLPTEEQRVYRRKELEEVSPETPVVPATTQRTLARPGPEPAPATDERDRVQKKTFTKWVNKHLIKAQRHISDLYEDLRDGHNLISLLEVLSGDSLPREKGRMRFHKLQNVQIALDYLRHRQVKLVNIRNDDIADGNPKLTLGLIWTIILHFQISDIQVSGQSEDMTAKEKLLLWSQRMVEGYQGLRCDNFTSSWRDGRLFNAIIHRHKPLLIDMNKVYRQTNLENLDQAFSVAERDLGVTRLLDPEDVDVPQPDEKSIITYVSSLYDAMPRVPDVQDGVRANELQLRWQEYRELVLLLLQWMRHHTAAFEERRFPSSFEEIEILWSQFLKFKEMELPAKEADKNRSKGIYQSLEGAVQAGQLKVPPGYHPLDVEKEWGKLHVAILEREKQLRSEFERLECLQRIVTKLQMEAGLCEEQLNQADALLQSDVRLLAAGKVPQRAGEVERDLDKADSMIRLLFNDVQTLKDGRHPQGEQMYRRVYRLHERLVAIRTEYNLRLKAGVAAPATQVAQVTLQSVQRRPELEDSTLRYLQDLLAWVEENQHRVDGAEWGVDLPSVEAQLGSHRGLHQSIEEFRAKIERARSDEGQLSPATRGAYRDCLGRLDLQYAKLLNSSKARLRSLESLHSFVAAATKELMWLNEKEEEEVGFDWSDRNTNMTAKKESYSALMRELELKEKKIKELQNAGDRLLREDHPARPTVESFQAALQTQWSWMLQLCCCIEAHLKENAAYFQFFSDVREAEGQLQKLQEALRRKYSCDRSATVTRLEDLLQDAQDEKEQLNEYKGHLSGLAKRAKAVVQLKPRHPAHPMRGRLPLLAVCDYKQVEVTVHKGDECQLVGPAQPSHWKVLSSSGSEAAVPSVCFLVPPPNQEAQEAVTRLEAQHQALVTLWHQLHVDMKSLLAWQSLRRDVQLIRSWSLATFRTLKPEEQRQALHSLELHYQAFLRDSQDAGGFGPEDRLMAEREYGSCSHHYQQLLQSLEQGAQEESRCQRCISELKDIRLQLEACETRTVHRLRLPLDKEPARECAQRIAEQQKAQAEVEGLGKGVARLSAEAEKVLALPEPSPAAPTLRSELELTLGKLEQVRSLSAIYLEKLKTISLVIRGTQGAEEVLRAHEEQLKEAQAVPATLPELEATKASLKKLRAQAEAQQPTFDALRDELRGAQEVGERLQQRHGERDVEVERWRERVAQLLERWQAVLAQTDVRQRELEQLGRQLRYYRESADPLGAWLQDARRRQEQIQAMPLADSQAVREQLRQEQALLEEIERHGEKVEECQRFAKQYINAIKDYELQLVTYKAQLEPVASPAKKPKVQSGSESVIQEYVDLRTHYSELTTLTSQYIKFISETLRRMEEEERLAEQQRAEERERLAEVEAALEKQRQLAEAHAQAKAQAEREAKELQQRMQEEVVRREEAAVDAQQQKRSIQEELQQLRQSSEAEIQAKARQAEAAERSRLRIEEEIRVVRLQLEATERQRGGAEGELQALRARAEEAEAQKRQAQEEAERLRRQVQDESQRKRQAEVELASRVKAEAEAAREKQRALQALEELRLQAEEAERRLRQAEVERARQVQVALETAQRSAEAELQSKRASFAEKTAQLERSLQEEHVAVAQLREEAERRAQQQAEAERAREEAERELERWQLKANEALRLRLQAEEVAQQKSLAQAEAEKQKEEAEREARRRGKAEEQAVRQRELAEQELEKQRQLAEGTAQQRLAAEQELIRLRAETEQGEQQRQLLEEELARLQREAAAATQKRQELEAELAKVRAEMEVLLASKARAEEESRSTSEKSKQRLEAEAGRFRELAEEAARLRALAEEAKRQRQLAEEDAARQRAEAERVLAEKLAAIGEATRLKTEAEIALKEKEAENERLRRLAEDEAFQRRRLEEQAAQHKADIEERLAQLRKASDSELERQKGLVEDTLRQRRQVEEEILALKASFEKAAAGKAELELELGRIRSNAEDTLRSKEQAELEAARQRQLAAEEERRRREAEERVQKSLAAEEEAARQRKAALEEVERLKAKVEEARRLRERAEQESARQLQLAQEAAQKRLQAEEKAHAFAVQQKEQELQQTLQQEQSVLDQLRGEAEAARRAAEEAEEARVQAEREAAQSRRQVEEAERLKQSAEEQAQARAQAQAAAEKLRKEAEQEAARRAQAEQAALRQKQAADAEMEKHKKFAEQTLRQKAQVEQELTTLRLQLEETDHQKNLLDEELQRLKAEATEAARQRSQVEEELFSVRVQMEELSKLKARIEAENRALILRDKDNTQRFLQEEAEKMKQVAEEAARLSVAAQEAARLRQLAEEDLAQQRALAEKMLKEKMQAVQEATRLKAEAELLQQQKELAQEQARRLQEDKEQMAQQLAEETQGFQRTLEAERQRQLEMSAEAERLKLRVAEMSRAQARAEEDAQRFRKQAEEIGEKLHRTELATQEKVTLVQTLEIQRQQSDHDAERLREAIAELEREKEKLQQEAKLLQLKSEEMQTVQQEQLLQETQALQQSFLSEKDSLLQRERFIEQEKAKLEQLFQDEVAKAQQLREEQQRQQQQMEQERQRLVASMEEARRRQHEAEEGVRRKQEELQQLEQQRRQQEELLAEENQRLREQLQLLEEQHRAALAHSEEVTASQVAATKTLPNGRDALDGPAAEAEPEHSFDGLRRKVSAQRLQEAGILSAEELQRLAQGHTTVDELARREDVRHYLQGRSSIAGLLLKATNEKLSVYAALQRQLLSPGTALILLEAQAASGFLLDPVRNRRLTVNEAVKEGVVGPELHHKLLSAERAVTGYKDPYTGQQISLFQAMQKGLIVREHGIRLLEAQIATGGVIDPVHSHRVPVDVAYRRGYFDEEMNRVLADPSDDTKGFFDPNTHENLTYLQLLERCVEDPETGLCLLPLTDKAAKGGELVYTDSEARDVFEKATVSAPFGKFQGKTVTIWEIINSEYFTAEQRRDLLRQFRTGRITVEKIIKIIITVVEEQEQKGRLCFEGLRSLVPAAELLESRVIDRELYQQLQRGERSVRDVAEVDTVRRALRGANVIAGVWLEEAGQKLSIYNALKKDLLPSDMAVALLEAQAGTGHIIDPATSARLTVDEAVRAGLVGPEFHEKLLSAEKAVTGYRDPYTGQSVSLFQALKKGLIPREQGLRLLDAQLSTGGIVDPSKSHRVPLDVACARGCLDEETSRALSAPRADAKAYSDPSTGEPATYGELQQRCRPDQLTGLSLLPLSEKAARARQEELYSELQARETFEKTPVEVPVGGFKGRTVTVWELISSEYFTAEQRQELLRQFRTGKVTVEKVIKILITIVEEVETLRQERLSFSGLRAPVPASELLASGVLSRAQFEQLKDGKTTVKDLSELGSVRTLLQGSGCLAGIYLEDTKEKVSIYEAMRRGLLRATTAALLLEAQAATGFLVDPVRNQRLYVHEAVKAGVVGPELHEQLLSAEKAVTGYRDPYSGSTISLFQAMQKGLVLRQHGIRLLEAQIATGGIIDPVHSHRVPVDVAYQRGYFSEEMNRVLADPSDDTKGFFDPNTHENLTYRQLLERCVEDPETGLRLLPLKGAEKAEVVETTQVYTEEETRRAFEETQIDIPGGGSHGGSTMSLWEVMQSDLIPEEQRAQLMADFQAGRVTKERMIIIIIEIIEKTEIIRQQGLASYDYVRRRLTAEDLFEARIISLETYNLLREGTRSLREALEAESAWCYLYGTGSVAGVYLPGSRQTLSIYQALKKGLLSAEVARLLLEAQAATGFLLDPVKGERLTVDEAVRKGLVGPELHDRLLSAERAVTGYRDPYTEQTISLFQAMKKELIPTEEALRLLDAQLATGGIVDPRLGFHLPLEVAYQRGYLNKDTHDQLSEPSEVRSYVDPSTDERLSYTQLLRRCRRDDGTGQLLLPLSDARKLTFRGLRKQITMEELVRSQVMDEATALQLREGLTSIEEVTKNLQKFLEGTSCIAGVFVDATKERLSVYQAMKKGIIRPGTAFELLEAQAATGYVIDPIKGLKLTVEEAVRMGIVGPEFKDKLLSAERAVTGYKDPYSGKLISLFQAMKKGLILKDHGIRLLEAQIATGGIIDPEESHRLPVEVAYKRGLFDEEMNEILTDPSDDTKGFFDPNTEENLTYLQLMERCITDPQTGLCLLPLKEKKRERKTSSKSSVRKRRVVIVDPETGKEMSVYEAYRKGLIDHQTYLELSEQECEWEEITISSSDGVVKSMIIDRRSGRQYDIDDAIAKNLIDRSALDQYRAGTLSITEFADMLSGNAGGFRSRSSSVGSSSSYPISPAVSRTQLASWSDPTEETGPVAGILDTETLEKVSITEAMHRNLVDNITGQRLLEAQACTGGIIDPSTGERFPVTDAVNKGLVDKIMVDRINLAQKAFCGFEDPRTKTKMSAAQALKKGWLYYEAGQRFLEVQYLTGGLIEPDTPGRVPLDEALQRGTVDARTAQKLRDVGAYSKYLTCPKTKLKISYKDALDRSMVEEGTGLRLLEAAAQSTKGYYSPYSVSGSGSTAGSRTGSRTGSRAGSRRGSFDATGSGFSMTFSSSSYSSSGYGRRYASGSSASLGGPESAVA
Chain of UniProt P30533 (P30533 whole entry): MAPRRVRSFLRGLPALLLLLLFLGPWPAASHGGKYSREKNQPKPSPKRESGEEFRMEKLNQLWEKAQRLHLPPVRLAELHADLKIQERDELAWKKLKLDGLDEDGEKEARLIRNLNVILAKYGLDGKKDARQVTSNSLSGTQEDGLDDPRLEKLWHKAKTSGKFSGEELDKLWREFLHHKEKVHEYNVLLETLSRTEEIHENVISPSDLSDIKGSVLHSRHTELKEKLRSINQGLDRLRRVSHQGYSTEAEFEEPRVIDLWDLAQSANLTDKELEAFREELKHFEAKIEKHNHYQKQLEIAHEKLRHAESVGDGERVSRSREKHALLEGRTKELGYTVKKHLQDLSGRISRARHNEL
Chain of UniProt Q9BV40 (Q9BV40 whole entry): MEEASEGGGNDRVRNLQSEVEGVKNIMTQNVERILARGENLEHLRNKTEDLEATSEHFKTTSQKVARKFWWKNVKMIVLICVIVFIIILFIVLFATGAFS

Lysine labeling ratio R10:1, active:
CD109 (lysine site: K86) (UniProt Q6YHK3) 1.68
LMO7 (lysine site: K1405) (UniProt Q8WWI1) 1.4
UniProt Q15149 (lysine site: K1528) 1.47
DNAJA3 (lysine site: K391) (UniProt Q96EY1) 1.5
RPS19 (lysine site: K43) (UniProt P39019) 0.56
UniProt P83731 (lysine site: K97) 1.9
UniProt Q15149 (lysine site: K1055) 1.98
SPTAN1 (lysine site: K2404) (UniProt Q13813) 1.94
RPL3 (lysine site: K229) (UniProt P39023) 1.36
LDLR (lysine site: K603) (UniProt P01130) 1.19
LRPAP1 (lysine site: K340) (UniProt P30533) 1.47

Lysine labeling ratio R10:1, inactive:
CACNA2D1 (lysine site: K649) (UniProt P54289) 10.1
UniProt P05787 (lysine site: K11) 6.14
FN1 (lysine site: K2072) (UniProt P02751) 9.06
UniProt Q9BZM4 (lysine site: K158) 2.74
VAMP8 (lysine site: K64) (UniProt Q9BV40) 2.52
YBX1 (lysine site: K137) (UniProt P67809) 7.5
UniProt Q15149 (lysine site: K1815) 3.79
RPL4 (lysine site: K239) (UniProt P36578) 2.48
CTNNA1 (lysine site: K748) (UniProt P35221) 2.15
CEP250 (lysine site: K1048) (UniProt Q9BV73) 7.19
ATP1B1 (lysine site: K111) (UniProt P05026) 2.14
TNFRSF10A (lysine site: K191) (UniProt O00220) 6.6
UniProt P61160 (lysine site: K368) 3.41
UniProt P16144 (lysine site: K219) 4.33
DSG2 (lysine site: K67) (UniProt Q14126) 3.97
UniProt Q9NYQ6 (lysine site: K316) 3.81
UniProt Q8N441 (lysine site: K34) 3.03
UniProt P54851 (lysine site: K129) 4.76
FLNB (lysine site: K1221) (UniProt O75369) 3.74
STMN1 (lysine site: K126) (UniProt P16949) 2.8
CALD1 (lysine site: K674) (UniProt Q05682) 2.25
UniProt Q8WXI7 (lysine site: K12467) 5.1
UniProt Q96TA1 (lysine site: K322) 5.91
SPTAN1 (lysine site: K1141) (UniProt Q13813) 17.4
F11R (lysine site: K178) (UniProt Q9Y624) 5.39
TXNRD1 (lysine site: K396) (UniProt Q16881) 2.09
UniProt P02768 (lysine site: K438) 10
UniProt Q15149 (lysine site: K3285) 4.73
FLNA (lysine site: K2025) (UniProt P21333) 3.25
